Reference: PubChem BioAssay AID2717 (Broad Institute, 2010)
Screen size: about 300,000 compounds; about 3,200 (1.1%) were called active. Shown is part of a subset that was picked to be rich in actives. A number with no mark means an inactive call. Cut-off read from the data, not from the text of the source: active = inhibition above about 75%; inconclusive = no clear call, values can overlap the other calls; inactive = below that; tested in HMLE shEcad cells.

Assay: cancer stem cell viability inhibitors, primary screen, luminescence (AID 2717)
Conditions: cancer stem cell-like cells viability, at 7.5 µM, stronger effect = higher value

| Compound | inhibition |
| --- | --- |
| CC(NS(=O)(=O)c1ccc(Br)cc1)C(=O)NCC1CCCO1 (stereo not given) | -4.45% |
| CN=C(Nc1cccc(S(=O)(=O)N2CCOCC2)c1)c1ccccc1 | -5.3% |
| Cc1cc(C(=O)OCC(=O)N2C(C)CCCC2C)c2ccccc2n1 (stereo not given) | -3.37% |
| CC(C)C(NC(=O)c1c(F)cccc1F)C(=O)NNC(=O)c1ccccc1 (stereo not given) | -4.36% |
| O=C1NC(c2cccc(Cl)c2)Nc2ccccc21 (stereo not given) | 23% |
| COc1ccccc1C1=CC(=O)CCC1 | -22.3% |
| Cc1nn(-c2ccccc2)nc1C(=O)OCC(=O)N1CCCCC1C (stereo not given) | 3.22% |
| COc1ccc(NC(=O)Nc2ccc3c(c2)C(=O)N([C@H](C)CO)C[C@H](C)[C@@H](CN(C)C(=O)Nc2ccc4c(c2)OCO4)O3)cc1 | -11% |
| O=C(COC(=O)CN1C(=O)C2CCCCC2C1=O)Nc1ccc(F)c(F)c1F (stereo not given) | -26.6% |
| COc1ccc(NS(=O)(=O)c2ccc(NC(=S)NC(=O)/C=C/c3ccc(C)cc3)cc2)nn1 | 9.35% |
| CC(C)CN(Cc1c(O)ccc2c(=O)c(-c3ccccc3)coc12)CC(C)C | -0.974% |
| O=C(COC(=O)c1n[nH]c2ccccc12)Nc1ccccc1Br | -14% |
| CC1CCCCC12NC(=O)N(CC(=O)N1CCN(c3ccccc3)CC1)C2=O (stereo not given) | -3.2% |
| Cc1ccc(-c2csc(-c3cc(C)on3)n2)cc1 | -0.292% |
| CCOc1ccc2nc(NC(=O)c3cc([N+](=O)[O-])ccc3N3CCOCC3)sc2c1 | 36.3% |
| O=C(CC(O)(C(F)(F)F)C(F)(F)F)Nc1ccc(Cl)c(Cl)c1 | 98.6% (active) |
| FC(F)(F)c1cccc(NC(=S)Nc2cccc(Cl)c2)c1 | 52.9% |
| O=C1C=C(c2ccc(Cl)cc2)C(=O)N1Nc1ccccc1 | 107% (active) |
| Cc1cc(N2CCCC2)ccc1NC(=O)COc1ccc(Cl)cc1 | -10.1% |
| Oc1ccc(/C=N/Nc2nc(-c3ccccc3F)nc3ccccc23)c(O)c1 | 123% (active) |

| Compound | inhibition |
| --- | --- |
| CCCCn1c(N)c(N(CCOC)C(=O)CSCC(=O)Nc2cccc(C)c2)c(=O)[nH]c1=O | -17.7% |
| CC(NC(=O)c1ccc(N2CCNCC2)c([N+](=O)[O-])c1)C12CC3CC(CC(C3)C1)C2 (stereo not given) | 86.5% (active) |
| COc1cc(-c2cc(C(=O)OCC(=O)Nc3ccc4c(c3)OCO4)c3ccccc3n2)cc(OC)c1OC | -14.5% |
| COc1cccc(/C(C)=N/Nc2ncc(Cl)cc2Cl)c1 | 24.2% |
| COc1ccc(-c2c(C#Cc3ccccc3)c3ccccc3n2C)cc1 | 3.8% |
| COc1ccc(Cl)cc1NC(=O)CN1CCN(C(=O)N2CCOCC2)CC1 | -6.19% |
| CC1(C)C=Cc2c(ccc3c2OC[C@@H](c2ccc(O)cc2O)C3)O1 | 90% (active) |
| O=C(OCC(=O)N1CCN(c2ccccc2)CC1)c1ccc([N+](=O)[O-])s1 | 0.421% |
| Cc1c(NC(=O)C(C)OC(=O)c2ccccc2O)c(=O)n(-c2ccccc2)n1C (stereo not given) | -18.3% |
| O=C(NC1C2CC3CC(C2)CC1C3)c1ccc(N2CCNCC2)c([N+](=O)[O-])c1 (stereo not given) | 52.3% |
| COc1ccc(C2CC(c3cccs3)=NN2c2ccccc2)cc1 (stereo not given) | 4.92% |
| COc1cccc(-c2cc3nc4c(c(N5CCC6(CC5)OCCO6)n3n2)CCCC4)c1 | 90.5% (active) |
| COc1ccc(Cc2nnc(N/N=C/c3ccccc3O)[nH]c2=O)cc1OC | 106% (active) |
| COc1ccc(Br)cc1C(=O)NC(=S)Nc1cc(-c2nc3ccccc3[nH]2)ccc1C | 86.6% (active) |
| Cc1ccc2c(c1)c1ncn(Cc3ccc(F)cc3)c(=O)c1n2C | 21.8% |
| CN(c1ccccc1)S(=O)(=O)c1cc(C(=O)N2CCN(c3ncccn3)CC2)ccc1Cl | 3.3% |
| COc1cc(OC)c(C(=O)NNC(=O)c2ccccc2-n2cccc2)cc1OC | 17.7% |
| Cc1nc2ccccc2nc1N/N=C/c1ccc(O)cc1O | 63.2% |
| O=C(O)CSc1c2c(nc3cc(C(=O)Nc4cccc(C(F)(F)F)c4)ccc13)CCCC2 | 14.3% |
| COc1cc(C#Cc2ccc3cc(CCCO)oc(=O)c3c2)cc(OC)c1 | 11.5% |
